Assay outcomes from PubChem BioAssay.
M4 PAM = potentiates acetylcholine response at human M4 receptor; P08173; CHO-K1 hM4/Gqi5, Fluo-8 calcium fluorescence, ACh EC20; 0% = ACh EC20, 100% = maximal ACh; activation, % at 3 µM; hit rate 0.4% among 360,000;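 active means activation above its plate's cutoff, the mean activation of sample wells plus 3 SD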
Target sequence (P08173 whole entry, looked up): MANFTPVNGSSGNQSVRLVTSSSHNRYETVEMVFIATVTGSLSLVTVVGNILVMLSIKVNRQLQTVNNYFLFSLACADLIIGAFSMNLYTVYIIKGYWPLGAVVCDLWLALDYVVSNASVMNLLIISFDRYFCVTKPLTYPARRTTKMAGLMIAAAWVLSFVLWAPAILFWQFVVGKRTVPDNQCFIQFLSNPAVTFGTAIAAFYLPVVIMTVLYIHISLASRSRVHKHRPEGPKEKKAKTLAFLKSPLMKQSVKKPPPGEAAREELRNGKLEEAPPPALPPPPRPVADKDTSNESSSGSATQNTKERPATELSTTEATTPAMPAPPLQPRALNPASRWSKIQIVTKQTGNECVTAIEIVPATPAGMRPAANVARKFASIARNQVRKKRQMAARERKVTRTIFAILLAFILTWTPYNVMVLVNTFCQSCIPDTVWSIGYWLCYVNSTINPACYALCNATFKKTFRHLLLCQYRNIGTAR
CHRM1 antagonist = antagonists of human M1 muscarinic receptor; hit rate 1.3% among 360,000; CHO-K1 hM1, Fluo-8 calcium fluorescence, ACh EC80 antagonist; inhibition, % at 3 µM; P11229;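 active means percent inhibition above its own plate's cutoff, namely the mean of that plate's compound wells plus 3 SD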;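 further: peak over basal fluorescence ratio during 140 s after agonist addition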
M1 PAM = human CHRM1 positive allosteric modulation | hit rate 0.088% among 360,000 | activation, % at 3 µM | P11229 | CHO-K1 hM1, Fluo-8 calcium fluorescence, ACh EC20; 0% = ACh EC20, 100% = maximal ACh; in the data active means activation above about 19%, passing the limit was not always enough
M4 antag = blocks acetylcholine activation of human M4 receptor | inhibition, % at 3 µM | hit rate 0.73% among 360,000 | P08173 | CHO-hM4 cells, ACh EC80, Fluo-8 calcium fluorescence;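 active means inhibition above its plate's cutoff, the mean inhibition of sample wells plus 3 SD, cut at about 27% in these data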
CHRM4 agonist = agonists of human muscarinic M4 receptor (CHRM4) | P08173 | CHO-K1 hM4/Gqi5, Fluo-8 calcium fluorescence; vehicle 0%, full acetylcholine response 100% | activation, % at 3 µM | hit rate 0.14% among 360,000 | AID 624127;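 active means activation above the run mean over all test wells plus 3 SD, cut at about 32% in these data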;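 further: peak over basal fluorescence ratio per well then scaled between controls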
M1 ag = agonists of human M1 muscarinic receptor. hit rate 0.33% among 360,000. P11229. activation, % at 3 µM. CHO-K1 hM1, Fluo-8 calcium fluorescence, agonist mode; 0% DMSO, 100% acetylcholine EC100;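 active means activation above the run's mean compound activation plus 3 SD, cut at about 16% in these data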;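 further: peak over basal fluorescence ratio within a 140 s kinetic read after compound addition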
Hits are given with their value; 0 = inactive. Compounds with a hit are over-represented: about 2.2% of the library has one in this group of screens.

SMILES	M4 PAM	CHRM1 antagonist	M1 PAM	M4 antag	CHRM4 agonist	M1 ag
Cc1ccc(C(=O)N2CCN=C2SCc2ccc([N+](=O)[O-])cc2)cc1C	0	35.9	0	0	0	0
NCC(=O)NCC(=O)NC1(C(=O)O)CCCC1	0	0	0	0	0	0
CCN(C1CCCCC1)S(=O)(=O)c1ccc(S(=O)(=O)NCc2ccncc2)cc1	0	35.3	0	0	0	0
COc1ccc(C(=O)/C=C2/C(=O)Nc3ccccc32)cc1OC	0	33	0	0	0	18
CC(=O)N1CCN(C(=O)c2cccc(S(=O)(=O)N3c4ccccc4CC3C)c2)CC1 (stereo not given)	15.8	0	0	0	0	0
COc1cc2c(cc1OC)CN(CCC(C)c1ccc(Cl)cc1)CC2 (stereo not given)	0	43.0	0	0	0	0
CCCCN(C(=O)C1CCC1)c1c(N)n(CCC)c(=O)[nH]c1=O	0	0	0	0	0	0
CN(C)CCCN(C(=O)c1cc(Cl)sc1Cl)c1nc2cc3c(cc2s1)OCO3	0	96.1	0	62.5	0	0
Cc1ccc(NC(=O)c2ncn(CCCNCCCN(C)C)n2)cc1C	0	0	0	0	0	0
CC12CCC(=O)C=C1CCC1C2C(O)CC2(C)C1CCC2(O)C(=O)COC(=O)CCC1CCCC1 (stereo not given)	0	41	0	0	0	0
CCOC(=O)c1cc(C#N)c(NCc2ccccc2)nc1C	0	0	0	0	0	0
CCCCOC(=O)CCc1c(C)n[nH]c1C	0	0	0	0	0	0
Cc1cc(C)cc(-c2nnc(SCC(=O)NCC3CCCO3)o2)c1 (stereo not given)	23	0	28	0	0	0
Cc1ccc(C2(c3noc(CN(C)Cc4ccccn4)n3)CCCC2)cc1	0	38.2	0	0	0	0
O=S(=O)(c1cnc(Cl)c(Cl)c1)N1CCc2ccccc21	0	0	0	0	0	0
COc1ccc(CC(=O)Oc2ccc(C)cc2C)cc1	0	0	0	0	0	0
CCN(CC)CCOC(=O)c1ccc(NC(=O)c2ccc(Cl)c(S(=O)(=O)N3CCCCCC3)c2)cc1	0	97.8	0	35.8	0	0
CC[C@@]12C(=O)N(c3cccc(Cl)c3)C(=O)N1[C@H](c1ccc(Br)cc1)[C@@H]1C(=O)N(C(C)(C)C)C(=O)[C@@H]12	28	0	0	0	0	0
Cc1sc2ncnc(N3CCC(C(=O)Nc4cc(S(C)(=O)=O)ccc4Cl)CC3)c2c1C	0	0	0	0	0	0
CCOC(=O)Cc1csc(SCC(=O)NC2CCC(C)CC2)n1 (stereo not given)	20	0	0	0	0	0
CN(C)CC#CCOC(c1ccccc1)c1ccccc1	0	80	0	27	0	0
O=C(c1ccc(NS(=O)(=O)c2ccc(F)cc2)cc1)N1CCCCC1	0	0	0	0	0	0
COc1ccc(N2CCN(C(CNC(=O)CC(C)(C)C)c3ccc4c(c3)OCO4)CC2)cc1 (stereo not given)	0	31.2	0	0	0	0
CCOC(=O)N1CCN(C(=O)c2ccc3nc(N4CCC(C)CC4)sc3c2)CC1	15.7	0	0	0	0	0
O=C1NC(=Nc2ccccc2)S/C1=C\c1cccnc1	0	0	0	0	0	0
SMILES	M4 PAM	CHRM1 antagonist	M1 PAM	M4 antag	CHRM4 agonist	M1 ag
CC(CCN1C(N(C)C)=NC[C@@H]1C)c1ccccc1 (stereo not given in full)	0	31.1	0	0	0	0
CC(C)CCNC(=O)c1cc(S(=O)(=O)N2CCCCC2)ccc1N1CCOCC1	0	0	0	0	0	0
CCCCCc1cc(=O)oc2c(C(CCN3CCCC(C)C3)c3ccc4c(c3)OCO4)c(OC)cc(OC)c12 (stereo not given)	0	0	0	0	0	0
Cc1cc(C)c2c(CN3CCN(c4ccccc4)CC3)cc(=O)oc2c1	0	0	0	0	0	0
CC(C)(C)NC(=O)CN(Cc1ccc2c(c1)OCO2)C(=O)CNS(=O)(=O)c1ccc(F)cc1	45	0	0	0	0	0
CCCCNC(=S)N(C)/N=C/c1ccc(OCC(=O)Nc2ccc(OC)cc2)c(OC)c1	0	33.9	0	0	0	0
Nc1nc(-c2ccccc2)cs1	0	0	0	0	0	0
COc1ccc(NC(=O)COC(=O)CC2CC3CCC2C3)c([N+](=O)[O-])c1 (stereo not given)	21	0	0	0	0	0
CCOC(=O)Nc1ccc2c(c1)N(C(=O)C(C)N1CCCC1)c1ccccc1CC2 (stereo not given)	0	91	0	60	0	0
CC(Sc1nnc(C2CC2)n1Cc1ccccc1)C(=O)N1CCNC1=O (stereo not given)	0	0	0	0	0	0
COc1ccc(C2(C)NC(=O)N(CC(=O)NC3CCCC3)C2=O)cc1OC (stereo not given)	0	0	0	0	0	0
Cc1cc(C)n(CC(O)Cn2c3ccc(Cl)cc3c3cc(Cl)ccc32)c(=O)n1 (stereo not given)	0	0	0	0	0	0
CSc1ncccc1C(=O)OCC(=O)Nc1ccc(Cl)cn1	0	0	0	0	0	0
COc1cccc2c(=O)cc(C)n(CC(=O)Nc3ccccc3C)c12	0	0	0	0	0	0
O=C(Nc1ccc(OCC(F)(F)C(F)F)c(C(F)(F)F)c1)c1ccccc1O	0	20.1	0	0	0	0
O=C(COc1ccc(Cl)cc1Cl)NCc1ccncc1	0	0	0	30	0	0
NC(=O)COC(=O)c1ccc(S(=O)(=O)NCc2ccco2)cc1	20	0	0	0	0	0
CN(Cc1ccccc1)C(=O)CN1CCN(C(c2ccccc2)c2ccccc2)CC1	0	85.6	0	50.0	0	0
CCOC(=O)Cn1c(COc2ccccc2OC)[n+](C)c2ccccc21	0	0	0	0	0	0
O=C(NCc1ccccc1CN1CCCC1)c1ccc(OCc2cscn2)cc1	0	0	0	0	0	0
C/C(CS(=O)(=O)c1ccc(Cl)c(Cl)c1)=N/NC(N)=S	0	0	0	0	0	0
O=c1c2ccccc2nc2n1CCCCC2	0	0	0	0	0	0
CCCCC(=O)N1CCN(c2nc3ccc(Br)cc3s2)CC1	19.4	0	0	0	0	0
COc1ccc(N2CCOCC2)c(NC(=O)c2ccco2)c1	0	0	0	0	0	0
CC(=O)Nc1ccc(S(=O)(=O)Nc2ccc(Cc3ccncc3)cc2)cc1	0	0	0	0	0	0
COc1ccc(OC)c(C(=O)CCCC(=O)c2cc(OC)ccc2OC)c1	0	0	0	31	0	0
O=S(=O)(c1ccccc1)N1CCN(c2nc(-c3cccnc3)nc3ccccc23)CC1	0	0	0	0	0	0
